Measured values: PubChem BioAssay
Active and inactive are the calls of the source.

Assays:
[1] = small molecules captured by biotinylated probe aFSTL3 – biochemical, small-molecule microarray, fluorescence 635/667, stem cell growth factor project, primary screen (AID 1064); details: higher = more signal;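 note: measures binding of the biotinylated anti-FSTL3 antibody to printed compounds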
[2] = binders from COS7 lysate, DM2A8 probe, primary screen, torsin A project, cell lysate, small-molecule microarray, fluorescence 635/667 (AID 1065); details: higher = more signal, COS7 lysate expressing mutant human TOR1A
[3] = small molecules captured by biotinylated probe aFGF2 – biochemical, small-molecule microarray, fluorescence 635/667, stem cell growth factor project, primary screen (AID 1067); details: higher = more signal;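 note: measures binding of biotinylated aFGF2 protein to printed compounds on slides; z-score merges feature fluorescence and signal-to-noise across triplicate slides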
[4] = small molecules captured by biotinylated probe aFGF10 – biochemical, small-molecule microarray, fluorescence 635/667, stem cell growth factor project, primary screen (AID 1071); details: higher = more signal;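 note: score merges 667 nm spot intensity and signal to noise from triplicate slides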
[5] = target: Neurogenic locus notch homolog protein 2 (Homo sapiens) (UniProt Q04721); assay: small molecules binding Notch2 protein – biochemical, small-molecule microarray, 635 nm fluorescence, stem cell growth factors, primary screen (AID 1073); details: higher = more signal
[6] = target: Pro-neuregulin-1, membrane-bound isoform (Homo sapiens) (UniProt Q02297); assay: small molecules binding neuregulin-1 protein – biochemical, small-molecule microarray, fluorescence 635/667, psychiatric disease protein project, primary screen (AID 1075); details: NRG1 binding, 635 nm fluorescence, higher = more signal;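 note: score combines 667 nm spot fluorescence with signal to noise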
[7] = tested on: Neuregulin-1 EGF-like domain; assay: small molecules binding NRG1 EGF domain – biochemical, small-molecule microarray, 635 nm fluorescence, primary screen (AID 1081); details: higher = more signal;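 note: binding of the protein to compounds printed on small-molecule microarray slides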
[8] = FRG1 expression reporter modulators in myotubes – cell-based, C2C12 myotubes, firefly/Renilla luciferase, luminescence, FRG1 inhibition for FSHD, primary screen (AID 1084); details: FRG1 promoter luciferase, higher = more signal, called active from +8 up or from −8 down
[9] = small molecules captured by biotinylated probe aFST – biochemical, small-molecule microarray, fluorescence 635/667, stem cell growth factor project, primary screen (AID 1086); details: higher = more signal;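 note: score merges 667 nm fluorescence with signal-to-noise of each printed compound spot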
[10] = binders of probe aHhip on microarray, primary screen, stem cell growth factor project, biochemical, small-molecule microarray, fluorescence 635/667 (AID 1087); details: higher = more signal;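 note: score merges spot fluorescence at 667nm with spot signal to noise ratio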

Pro-neuregulin-1, membrane-bound isoform (Homo sapiens), sequence (Q02297 whole entry, looked up, the tested form may be a part, canonical isoform): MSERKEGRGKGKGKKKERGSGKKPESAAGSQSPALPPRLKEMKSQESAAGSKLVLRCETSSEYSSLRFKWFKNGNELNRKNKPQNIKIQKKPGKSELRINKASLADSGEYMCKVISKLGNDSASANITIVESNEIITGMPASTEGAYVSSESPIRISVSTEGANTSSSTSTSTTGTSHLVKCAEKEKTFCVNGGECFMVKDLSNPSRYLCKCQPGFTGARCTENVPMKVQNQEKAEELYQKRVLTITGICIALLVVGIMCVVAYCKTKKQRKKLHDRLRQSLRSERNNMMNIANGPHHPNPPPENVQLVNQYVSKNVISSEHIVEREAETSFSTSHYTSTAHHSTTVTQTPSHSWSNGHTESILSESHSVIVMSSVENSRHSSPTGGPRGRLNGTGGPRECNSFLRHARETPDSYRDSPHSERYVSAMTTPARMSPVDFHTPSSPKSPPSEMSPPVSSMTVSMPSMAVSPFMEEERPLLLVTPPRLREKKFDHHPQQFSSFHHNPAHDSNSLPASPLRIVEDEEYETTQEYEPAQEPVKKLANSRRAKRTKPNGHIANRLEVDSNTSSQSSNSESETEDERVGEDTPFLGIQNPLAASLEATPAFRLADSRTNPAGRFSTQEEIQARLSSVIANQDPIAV
Neurogenic locus notch homolog protein 2 (Homo sapiens), sequence (Q04721 whole entry, looked up, canonical isoform): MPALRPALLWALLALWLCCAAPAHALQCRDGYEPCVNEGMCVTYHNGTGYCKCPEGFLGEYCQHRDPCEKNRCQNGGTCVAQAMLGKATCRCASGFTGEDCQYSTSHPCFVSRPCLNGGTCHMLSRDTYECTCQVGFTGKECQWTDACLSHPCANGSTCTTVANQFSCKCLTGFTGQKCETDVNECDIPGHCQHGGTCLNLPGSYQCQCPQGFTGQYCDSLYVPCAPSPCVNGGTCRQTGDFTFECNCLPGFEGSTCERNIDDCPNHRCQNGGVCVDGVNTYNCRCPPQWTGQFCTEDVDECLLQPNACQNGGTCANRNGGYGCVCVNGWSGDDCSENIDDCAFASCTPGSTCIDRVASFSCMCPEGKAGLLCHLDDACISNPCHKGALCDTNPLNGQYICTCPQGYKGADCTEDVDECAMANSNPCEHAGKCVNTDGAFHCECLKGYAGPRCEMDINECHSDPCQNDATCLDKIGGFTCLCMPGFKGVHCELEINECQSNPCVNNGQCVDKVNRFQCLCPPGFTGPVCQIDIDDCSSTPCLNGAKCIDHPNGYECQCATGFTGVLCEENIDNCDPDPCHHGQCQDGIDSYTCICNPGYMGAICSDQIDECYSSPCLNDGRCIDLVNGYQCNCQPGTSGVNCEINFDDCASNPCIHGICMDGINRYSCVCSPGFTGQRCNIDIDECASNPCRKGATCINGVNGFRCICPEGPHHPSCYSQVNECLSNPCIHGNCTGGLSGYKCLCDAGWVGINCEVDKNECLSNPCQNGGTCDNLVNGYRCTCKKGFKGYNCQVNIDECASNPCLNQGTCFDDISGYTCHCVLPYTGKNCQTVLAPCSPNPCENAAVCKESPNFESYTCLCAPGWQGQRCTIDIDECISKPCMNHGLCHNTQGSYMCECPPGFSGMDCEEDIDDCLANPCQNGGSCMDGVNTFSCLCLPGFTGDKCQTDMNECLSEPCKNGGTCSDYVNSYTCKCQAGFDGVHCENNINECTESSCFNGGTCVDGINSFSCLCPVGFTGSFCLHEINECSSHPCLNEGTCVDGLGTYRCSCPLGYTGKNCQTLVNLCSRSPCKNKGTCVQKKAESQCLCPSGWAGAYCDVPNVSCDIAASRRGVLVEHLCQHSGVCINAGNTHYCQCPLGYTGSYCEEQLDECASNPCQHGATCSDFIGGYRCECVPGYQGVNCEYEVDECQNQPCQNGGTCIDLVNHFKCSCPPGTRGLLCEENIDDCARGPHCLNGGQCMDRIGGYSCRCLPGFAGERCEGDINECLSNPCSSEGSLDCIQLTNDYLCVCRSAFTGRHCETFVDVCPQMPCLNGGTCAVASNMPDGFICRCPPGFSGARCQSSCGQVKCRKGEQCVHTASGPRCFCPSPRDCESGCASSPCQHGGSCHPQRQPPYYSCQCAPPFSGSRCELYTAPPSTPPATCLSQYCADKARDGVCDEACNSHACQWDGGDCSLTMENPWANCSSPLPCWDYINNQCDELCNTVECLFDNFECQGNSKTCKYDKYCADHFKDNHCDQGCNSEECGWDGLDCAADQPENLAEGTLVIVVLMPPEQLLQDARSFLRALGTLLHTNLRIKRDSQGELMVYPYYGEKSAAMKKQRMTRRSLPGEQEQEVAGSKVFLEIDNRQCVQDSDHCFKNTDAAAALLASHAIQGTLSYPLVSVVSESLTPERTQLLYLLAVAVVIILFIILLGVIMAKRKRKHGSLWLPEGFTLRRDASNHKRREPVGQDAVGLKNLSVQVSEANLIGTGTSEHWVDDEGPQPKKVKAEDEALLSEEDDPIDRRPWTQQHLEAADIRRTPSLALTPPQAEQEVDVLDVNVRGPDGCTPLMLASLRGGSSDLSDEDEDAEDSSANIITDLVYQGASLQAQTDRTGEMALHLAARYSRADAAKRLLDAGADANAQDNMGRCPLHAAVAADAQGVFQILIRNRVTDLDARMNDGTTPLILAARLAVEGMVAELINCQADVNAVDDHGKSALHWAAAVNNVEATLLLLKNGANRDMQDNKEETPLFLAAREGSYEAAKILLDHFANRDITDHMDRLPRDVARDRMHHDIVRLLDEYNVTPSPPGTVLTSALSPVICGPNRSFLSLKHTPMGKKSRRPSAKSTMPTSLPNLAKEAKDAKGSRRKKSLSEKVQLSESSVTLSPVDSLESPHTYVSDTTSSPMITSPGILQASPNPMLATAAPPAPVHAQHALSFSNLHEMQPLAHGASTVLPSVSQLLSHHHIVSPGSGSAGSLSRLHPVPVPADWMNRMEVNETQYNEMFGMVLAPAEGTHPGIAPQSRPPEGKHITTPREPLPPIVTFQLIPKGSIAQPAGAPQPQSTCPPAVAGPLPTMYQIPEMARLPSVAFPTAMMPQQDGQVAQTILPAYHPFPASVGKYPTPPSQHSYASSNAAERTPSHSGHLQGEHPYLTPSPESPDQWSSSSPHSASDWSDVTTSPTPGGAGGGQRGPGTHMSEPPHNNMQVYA

| SMILES | composite z-score [1] | composite z-score [2] | composite z-score [3] | composite z-score [4] | composite z-score [5] | composite z-score [6] | composite z-score [7] | z-score [8] | composite z-score [9] | composite z-score [10] |
| --- | --- | --- | --- | --- | --- | --- | --- | --- | --- | --- |
| CCN(CC)c1ccc(N2CC=CC34O[C@@H]5/C=C\CCCOC(=O)C5[C@H]3C(=O)N(CCCO)[C@@H]4C2=O)cc1 (stereo not given in full) | 0.485 | -0.701 | -0.113 | -0.883 | -0.991 | 1.45 | 0.657 | 2.31 (inactive) | -1.19 | -0.137 |
| NC(=O)NCC#Cc1ccc2c(c1)[C@]1(C(=O)N2)[C@H](c2ccc(O)cc2)N2[C@H](c3ccccc3)[C@H](c3ccccc3)OC(=O)[C@H]2[C@@H]1C(=O)N1CCN(c2ncccn2)CC1 | 0.687 | 0.585 | 0.0021 | 0.516 | 0.0269 | 0.302 | 0.562 | -1.09 (inactive) | 0.38 | -0.191 |
| COC(=O)[C@@]1(Cc2ccc(F)cc2)[C@H]2c3cc(C(=O)N4CCCC4)n(Cc4ccc(Cl)c(C(F)(F)F)c4)c3C[C@H]2CN1C(=O)c1ccccc1 | 2 | 0.554 | 0.713 | 1.04 | 1.73 | 1.61 | 1.14 | 0.339 (inactive) | 2.44 | 3.55 |
| C=C(COC)C(=O)CC[C@@H](OC(=O)c1ccccc1-c1ccccc1C(=O)O)c1ccc(CO)o1 | -0.229 | 1.23 | -0.0449 | -0.177 | 0.187 | 0.982 | 1.36 | -3.75 (inactive) | -0.551 | -0.0994 |
| CN1C(=O)C2C(C1=O)C1C=C(c3ccc(CO)cc3)C2C(C2CC2)N1Cc1cc2c(cc1Br)OCO2 (stereo not given) | -0.0526 | 1.44 | -0.0171 | 0.561 | 1.61 | 1.46 | 1.24 | -4.12 (inactive) | 0.917 | -0.127 |
| C=C(COC)C(=O)CC[C@H](OC(=O)c1cccnc1)c1ccccc1OCCO | -0.0665 | 0.903 | -0.0004 | 0.675 | 0.928 | 0.599 | 1.24 | 0.445 (inactive) | 0.437 | -0.236 |
| CC(C)NC(=O)[C@@]1(c2ccc([N+](=O)[O-])cc2)CC(=O)N(C(C)C)[C@@H]1c1ccc(CO)cc1 | 1.12 | -0.0946 | -0.134 | -0.218 | -0.999 | -0.524 | 0.697 | -0.31 (inactive) | -1.08 | -0.256 |
| O=C(NCc1ccccc1)[C@@H]1c2ccccc2C(=O)N(Cc2cc(F)cc(C(F)(F)F)c2)[C@H]1c1ccc(CO)cc1 | -0.307 | 0.582 | -0.0598 | 0.0655 | 0.558 | 0.393 | 1.32 | -1.67 (inactive) | 0.0906 | -0.179 |
| CO[C@H]1O[C@H](CO)[C@@H](OC(=O)Nc2cccc(F)c2)[C@H](OC(=O)Nc2ccccc2-c2ccccc2)[C@@H]1OC(=O)Nc1ccccc1-c1ccccc1 | -0.217 | 0.568 | 0.111 | 0.669 | 1.65 | 1.75 | 1.29 | 1.16 (inactive) | 1.02 | -0.374 |
| [N-]=[N+]=NCc1ccccc1[C@@H]1OC(c2ccc(OCCCO)cc2)=N[C@]1(Cc1ccccc1N=[N+]=[N-])C(N)=O | 0.209 | -0.523 | -0.156 | 0.385 | 1.66 | 2.08 | 1.27 | 0.722 (inactive) | 1.25 | -0.0994 |
| O=C1C2C=CC(C(O)C3CC=CCC3)N(n3cnnc3)C2C(=O)N1Cc1ccccc1 (stereo not given) | 0.61 | 0.43 | -0.158 | -1.03 | -1.23 | 0.998 | 0.518 | 0.37 (inactive) | -0.354 | 0.12 |
| COCCOC(=O)N1C(=O)[C@@]2(c3cc(C#CC4(O)CCCCCC4)ccc31)[C@H](c1ccc(O)cc1)N1[C@H](c3ccccc3)[C@H](c3ccccc3)OC(=O)[C@H]1[C@@H]2C(=O)N1CCc2cc(OC)c(OC)cc2C1 | 0.244 | -0.287 | -0.116 | -0.432 | -1.54 | 0.449 | 0.0919 | 0.0543 (inactive) | -0.538 | -0.268 |
| CN(C)CCCC[C@@H]1NC(=O)[C@H]2C[C@@H](C(=O)NCCCCCNC(=O)CS)[C@@H](c3ccc(O)cc3)N2C1=O | 0.594 | -0.149 | -0.203 | -0.122 | -1.21 | 0.356 | -0.458 | 0.348 (inactive) | -0.576 | -0.134 |
| NC(=O)NCC#Cc1ccc2c(c1)[C@]1(C(=O)N2)[C@H](C(=O)NC[C@H](O)c2ccccc2)[C@H]2C(=O)O[C@H](c3ccccc3)[C@H](c3ccccc3)N2[C@@H]1c1ccccc1OCCO | -0.226 | 0.0051 | -0.0934 | 0.0263 | -0.686 | 1.21 | 0.997 | -0.167 (inactive) | 0.213 | -0.0994 |
| COc1ccc(C(O)C2C=CC3C(=O)N(c4ccccc4)C(=O)C3N2Nc2ccccc2)c2ccccc12 (stereo not given) | 0.782 | -0.141 | -0.0201 | 0.354 | 0.945 | 0.724 | 1.04 | -0.0953 (inactive) | 0.563 | -0.163 |
| COc1ccc(CCNC(=O)[C@@]2(C)c3ccccc3C(=O)N(Cc3ccccc3)[C@H]2c2ccc(CO)cc2)cc1 | -0.277 | 1.25 | 0.0626 | 0.299 | 1.24 | 1.67 | 1.44 | -3.66 (inactive) | 0.851 | 0.0286 |
| O=C(NCc1ccccc1)[C@@H]1c2ccccc2C(=O)N(C2CCCCC2)[C@H]1c1ccc(CO)cc1 | -1.15 | 0.149 | -0.0407 | 0.57 | -0.287 | 1.68 | 1.38 | -1.48 (inactive) | -0.309 | -0.283 |
| CC(C)N1C(=O)c2ccccc2[C@](C)(C(=O)NC2CC2)[C@@H]1c1ccc(CO)cc1 | -0.181 | 0.007 | -0.129 | -0.0282 | 0.38 | 0.602 | 1.21 | -0.0117 (inactive) | 0.048 | 0.0246 |
| O=c1cccc(-c2cccc3ccccc23)o1 | 0.745 | -0.378 | -0.0316 | -0.413 | -0.0766 | -0.159 | 0.75 | 3.63 (inactive) | 0.0143 | 0.0053 |
| C[N+](C)(C)CCCC[C@@H]1NC(=O)[C@@H]2C[C@H](C(=O)NCCCCCCNC(=O)CS)[C@H](c3cccc(OCCO)c3)N2C1=O | -0.145 | 0.976 | -0.132 | -0.459 | -0.395 | 0.612 | 1.36 | -0.944 (inactive) | -0.713 | -0.0193 |
| CCCCC(=C=CC[C@H](O)c1ccccc1OCCO)C[C@H](O)c1cc(Cl)cc(Cl)c1O | -0.114 | -0.257 | -0.0628 | 0.583 | 0.151 | 0.371 | 1.1 | -2.37 (inactive) | 0.0025 | -0.226 |
